The list is not random: actives were taken first. Their share in the collection is about 3.2%.
TbPYK inhibitor – qHTS of Trypanosoma Brucei Inhibitors; actives 0.12% (n = 410,000); Potency, µM (highest dose often 76.8 µM), for the others: at the top dose activity, negative = inhibition, usual class: inhibitors; pyruvate kinase (Trypanosoma brucei), Q57TT1; TbPYK enzyme, Kinase-Glo Plus ATP luminescence, 45 min; AID 624173, 2012; also: nearly all actives have a fitted effect of over 50% in size
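Assay buffer: 50 mM TEA pH 7.2, 100 mM KCl, 10 mM MgCl2, 0.05% BSA, 0.01% Tween-20. Pyruvate kinase from T. brucei plus substrate met compound, then ADP (130 uM final). Luminescence was read post 45 min RT.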
RE007 growth inh – qHTS Assay for Inhibitors of the HIV-1 protein Vpr. Potency, µM (top dose mostly 92.2 µM), for the others: top-dose activity change, negative = less growth, actives largely listed as inhibitors. actives 0.21% (n = 360,000). S. pombe RE007 Vpr strain, BacTiter-Glo ATP luminescence, 24 h; active = well fitted falling curve with a large enough effect; inconclusive = small, poorly fitted or top-dose-only effect; inactive = no such curve, though single readings can be large or run the other way; also: nearly all actives have a fitted effect of over 50% in size
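Fission yeast strain RE007, carrying one chromosomally integrated HIV-1 vpr copy, was seeded at OD 0.01 in PMG+AL medium with 23 nL pinned compound. After 24 h at 30 °C and 99% humidity, viability was read by BacTiter-Glo luminescence.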
Sm TGR block – qHTS Assay for the Inhibitors of Schistosoma Mansoni Peroxiredoxins. actives 3% (n = 360,000). AID 485364, 2010. Potency, µM (doses to about 114 µM), without a hit: at the highest dose activity change, negative = inhibition, hits mostly inhibitors. purified TGR, DTNB reduction, TNB absorbance 405 nm; also: nearly all actives have a fitted effect of over 60% in size
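Kinetic colorimetric format: TGR-catalysed, NADPH-driven DTNB reduction monitored via TNB absorbance. Enzyme dispensed at 20 nM; compound exposure 15 min at room temperature before reaction start.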
LmPK inhibitor – qHTS Assay for Inhibitors of Leishmania Mexicana Pyruvate Kinase (LmPK) | purified LmPK, Kinase-Glo ATP luminescence, 1 h | Potency, µM (highest dose often 57.5 µM), inactives show top-dose activity change, negative = inhibition, actives largely listed as inhibitors | actives 0.37% (n = 290,000) | AID 1721, 2009
Target sequence (Q27686 whole entry, looked up): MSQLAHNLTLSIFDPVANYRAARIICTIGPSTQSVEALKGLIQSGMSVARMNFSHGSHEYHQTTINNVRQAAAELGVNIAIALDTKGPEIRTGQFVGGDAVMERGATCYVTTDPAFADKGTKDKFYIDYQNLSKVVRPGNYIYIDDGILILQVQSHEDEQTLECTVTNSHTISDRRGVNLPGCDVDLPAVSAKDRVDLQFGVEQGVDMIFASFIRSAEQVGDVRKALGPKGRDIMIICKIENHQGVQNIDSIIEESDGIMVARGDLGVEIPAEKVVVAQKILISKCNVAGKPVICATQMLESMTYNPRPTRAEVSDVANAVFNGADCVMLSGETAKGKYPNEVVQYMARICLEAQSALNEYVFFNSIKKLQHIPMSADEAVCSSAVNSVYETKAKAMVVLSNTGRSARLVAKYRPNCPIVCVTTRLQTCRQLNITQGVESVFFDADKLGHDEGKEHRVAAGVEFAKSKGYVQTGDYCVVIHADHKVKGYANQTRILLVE
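Screened at intermediate enzyme activity to detect both inhibitors and activators: LmPK at 0.1 nM, with a 0.5 nM enzyme column as activation reference. PEP 0.5 mM, ADP 0.1 mM; ATP detected by luminescence after 1 h.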
AMA1 RON2 block – qHTS for Inhibitors of AMA1-RON; Towards Development of Antimalarial Drug Lead: Primary Screen | Plasmodium falciparum AMA1 (3D7) - RON2 peptide interaction | AlphaScreen AMA1-biotinylated RON2 peptide binding | Potency, µM (titrated, usually from 58.2 µM), for inactives: top-dose activity change, negative = inhibition, actives largely listed as inhibitors | actives 0.2% (n = 360,000) | AID 720542, 2013;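 also: 0% = vehicle wells and -100% = peptide control; nearly all actives have a fitted effect of over 45% in size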
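AMA1 (3D7) with his tag at 25 nM final met compounds first, then biotinylated RON2 peptide at 25 nM; detection used donor plus acceptor beads, 10 µg/mL apiece, read by AlphaScreen after 30 min at room temperature.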
* = called active by the depositor; ? = inconclusive; / = no result given; ! = a repeat was not active; [ ] = another dose, or the depositor's remark. Unless noted, calls follow the shape of the dose curve; as a rule, active = well fitted curve in the direction sought with a large enough effect; inconclusive = small, poorly fitted or top-dose-only effect, or another doubt; inactive = no such curve, though single readings can be large; an effect the other way counts as inactive or inconclusive. Unless noted, % is scaled to controls: 0 for no effect and ±100 for the full control effect; potency is read from the fitted curve at half-maximal effect.

SMILES | TbPYK inhibitor | RE007 growth inh | Sm TGR block | LmPK inhibitor | AMA1 RON2 block
COc1ccc(-c2cc(C(=O)Nc3c(Cl)cccc3Cl)no2)cc1OC | -3.8% | / | 11.7% | / | /
COc1ccccc1N1CCN(C(c2ccc(N(C)C)cc2)c2nnnn2CCc2ccccc2)CC1 (stereo not drawn) | 2.0% | 12.6% | 39.8µM* | 3.0% | 20µM*
COc1cc(C(=O)O/N=C2\C=CC(=O)C(C)=C2)cc(OC)c1OC | -7.8% | ? | 3.16µM* | -5.2% | 5.1%
COc1cccc(-c2nn(-c3ccc(F)cc3)cc2C(=O)NCC2CCCO2)c1 (stereo not drawn) | -4.5% | -6.4% | -3.2% | / | 0.0%
Nc1c(C(=O)N2CCOCC2)sc2nc(N3CCOCC3)c3c(c12)CCCC3 | 15.8µM* | 9.6% | -16.6% | -26.5% | -2.2%
O=c1c2ccccc2nc2n1CCS2(=O)=O | -3.2% | 2.9% | 22.4µM* | 2.9% | -4.5%
Cc1ccccc1-c1nn2c(=O)cc(CN3CCN(C(=O)/C=C/c4ccccc4)CC3)nc2s1 | -5.6% | / | 39.8µM* | / | /
O=C1CC(N2CCCCC2)C(=O)N1c1ccccc1 (stereo not drawn) | 1.7% | 39.8µM* | 31.6µM* | 0.7% | -11.0%
COc1ccc(CCC(=O)NCc2nc3cccnc3n2Cc2ccccc2)cc1 | -0.6% | / | -8.8% | / | /
Cc1ccc(N2CC(C(=O)NC3CC3)CC2=O)cc1Cl (stereo not drawn) | 3.6% | 5.6% | 6.7% | 7.3% | -3.1%
COC(=O)N1C(C)=Cc2ccccc2C1CC(C)=O (stereo not drawn) | / | / | / | -1.4%[11.5 µM] | /
CCOc1ccc(C2NCCc3cc(OC)c(OC)cc32)cc1OC (stereo not drawn) | -6.0% | -7.7% | -9.8% | -8.0% | 22.5%
CC1CCN(C(=O)c2cccc(NC(=O)c3nsc4ccccc34)c2)CC1 | 5.2% | / | 0.0% | / | /
Cc1ccc(-c2nn(-c3ccc(F)cc3)cc2C(=O)NCC2CCCO2)cc1 (stereo not drawn) | 4.0% | -23.1% | 50.1µM* | / | -16.5%
Nc1ncnc2c1ncn2[C@@H]1O[C@H](COP(=O)(O)OP(=O)(O)OP(=O)(O)O)[C@@H](O)[C@H]1O | -20.2% | 3.16µM* | -6.3% | / | 19.4%
O=C(Cn1ccc2cc(S(=O)(=O)N3CCCCCC3)ccc21)NCc1cccc(Cl)c1 | -7.3% | / | 4.2% | / | /
O=C(COC(=O)c1cc(-c2ccc(Cl)s2)nc2ccccc12)NCc1ccco1 | -16.0% | 0.4% | 7.94µM* | 8.6% | -0.8%
Cn1c(=O)c2c(SCC(=O)N3CCc4ccccc43)nc(-c3cccc(F)c3)nc2n(C)c1=O | 4.4% | / | 1.3% | / | /
CCOc1ccc(C(=O)Nc2ccc3nc(SCC(=O)N4CCOCC4)sc3c2)cc1 | 1.3% | / | 0.1% | / | /
CC(=O)N1CC=C2C(C#N)=C(N)C(C#N)(C#N)C(CCc3ccccc3)C2C1 (stereo not drawn) | -8.1% | 24.0% | 39.8µM* | 6.9% | -4.0%
Cn1c(=O)c2cn3c(c2n(C)c1=O)C(c1ccccc1)CC(c1ccccc1)=N3 (stereo not drawn) | -23.8% | -10.4% | 12.6µM* | 1.2% | 6.1%
Cc1cc(C)nc(Sc2ccc([N+](=O)[O-])cc2[N+](=O)[O-])n1 | -8.0% | -10.6% | -19.7% | 1.8% | -7.4%
CN(Cc1cc(Br)cc(Br)c1N)C1CCCCC1 | -5.4% | / | / | / | /
CCOC(=O)c1c(C)oc2c1c(CN1CCN(CCO)CC1)c(O)c1ccccc12 | -2.1% | -10.3% | 0.282µM* | 0.2%[11.5 µM] | -29.6%
Cc1cccc(-n2c(=O)c3c(c4cc(C)ccc4n3C)n(CC(=O)Nc3ccc(C)cc3C)c2=O)c1 | 1.7% | / | 26.0% | / | /
SMILES | TbPYK inhibitor | RE007 growth inh | Sm TGR block | LmPK inhibitor | AMA1 RON2 block
Cc1cccc(-n2c3nc(=O)[nH]c(=O)c-3cc3c(Cl)cccc32)c1C | -9.0% | / | -15.6% | / | /
CCN1/C(=C(\O)c2ccccc2)C(=O)c2ccccc2S1(=O)=O | 3.0% | 39.8µM* | -19.7% | -2.9% | ?
CCOC(=O)c1ccc(NC(=O)CCCn2nc(C)c3sc4ccccc4c3c2=O)cc1 | 2.9% | / | -35.2% | / | /
COc1ccccc1-c1nn2c(=O)cc(CN3CCN(C(=O)/C=C/c4ccccc4)CC3)nc2s1 | -1.0% | / | -23.2% | / | /
O=[N+]([O-])c1ccccc1CCl | 2.6% | -6.6% | 39.8µM* | / | -4.9%
Cc1ccc(N(C)S(=O)(=O)c2nnc(NC(=O)C3CCCCC3)s2)cc1 | 0.6% | / | 2.7% | / | /
COc1ccc2c(c1)c1c(c(=O)n(-c3cc(Cl)ccc3C)c(=O)n1Cc1ccc(F)cc1)n2C | 5.6% | / | 0.3% | / | /
CCn1c(-c2ccccc2O)n[nH]c1=S | ? | 6.3% | 0.0% | -1.1% | 21.7%
Nc1ccc(O)c(-c2nc3ccccc3s2)c1 | -22.6% | -14.1% | -11.7% | -20.5% | 20.8%
COc1ccccc1N1CCN(C(=O)c2nn(C)c3c2CS(=O)(=O)c2ccccc2-3)CC1 | -1.4% | -12.7% | 8.91µM*! | 1.1% | -7.7%
CCN1CC=C2C(C#N)=C(N)C(C#N)(C#N)C(CCc3ccccc3)C2C1 (stereo not drawn) | -0.8% | -7.6% | 28.2µM* | -3.0% | 0.2%
COc1ccc(C(=O)NNC(=O)C2CCCN(C3CC(=O)N(c4ccccc4)C3=O)C2)cc1 (stereo not drawn) | 6.0% | ? | 44.7µM* | 2.8% | 95.8%
O=C(CN1CCOCC1)Nc1ccc(Br)cc1 | -3.2% | 16.5% | -1.0% | -10.2% | 3.6%
O=C(CC1C(=O)NCCN1Cc1ccccc1C(F)(F)F)NC1CCC1 (stereo not drawn) | -1.4% | -14.2% | 39.8µM* | -3.1% | 0.0%
Cc1ccc(S(=O)(=O)C2(C(=O)Nc3ccc(Cl)c(C(F)(F)F)c3)CC2)cc1 | 0.1% | / | 6.2% | / | /
O=C(CC1OCC2CCCN2C1=O)Nc1ccc([N+](=O)[O-])cc1 (stereo not drawn) | 2.8% | ? | 25.1µM* | 1.2% | 3.1%
CC(=O)Nc1cc2c(s1)c1cnn(Cc3ccccc3F)c(=O)c1n2C | / | / | 1.9% | / | /

Source: PubChem (National Center for Advancing Translational Sciences (NCATS))
